MsrA inh: inhibitors of bovine MsrA; purified bovine MsrA, absorbance read-out; inhibition, % at 15.5 µM; 0.75% of 360,000 active; AID 651718; in the data active means inhibition above about 4.5%;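 further: 0% = vehicle wells with enzyme and 100% = reference inhibitor wells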
PLC-gamma1 inh: inhibitors of human phospholipase C gamma1 | P19174 | purified PLC-gamma1, fluorogenic substrate, fluorescence | inhibition, % at 12.2 µM | 0.84% of 370,000 active
MsrA act: bovine methionine sulfoxide reductase A activation; activation, % at 10.6 µM; AID 602163; purified bovine MsrA, absorbance read-out; 0.3% of 360,000 active; in the data active means activation above about 7.5%;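 further: 0% = vehicle and 100% = reference activator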
PLCb3 inh: inhibitors of human phospholipase C beta3; Q01970; Purified PLC-beta3, fluorogenic substrate, fluorescence; inhibition, % at 12.2 µM; 0.18% of 370,000 active; in the data active means inhibition above about 11%;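 further: 0% = median of compound wells on plate and 100% = full blocker control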
PLCgamma1 ctr: counter-screen for PLC-beta3 inhibitors: inhibitors of human PLC-gamma1; shares compounds with PLC-gamma1 inh; purified PLC-gamma1, fluorogenic substrate, fluorescence; inhibition, % at 12.3 µM; 3.1% of 3,300 active; AID 743258
PLCb3 confirm: confirmation of human PLC-beta3 inhibitors; purified PLC-beta3, fluorogenic substrate fluorescence; shares compounds with PLC-gamma1 inh; inhibition, % at 12.3 µM; 1% of 3,300 active; in the data active means inhibition above about 11%
Starred values were filed as active, the others as inactive; x = no result shown. Sampled rows, rich in hits. Any-hit rate of the full collection: about 1.9%. Unless noted, no stated cut-off is given here; in the data, active means inhibition above about 9.5%; inactive means the rest.

SMILES | MsrA inh | PLC-gamma1 inh | MsrA act | PLCb3 inh | PLCgamma1 ctr | PLCb3 confirm
CCOC(=O)N1CCN(C(=O)c2cccn3c(=O)c4cc(Br)ccc4nc23)CC1 | -1 | -338 | -5 | -447 | x | x
COC(=O)c1cccc(NC(=S)Nc2cc(Cl)ccc2OC)c1 | 3 | -6 | -3 | -12 | x | x
O=C(CNC(=O)c1cnccn1)Nc1ccc(F)c(F)c1F | 0 | 11* | -1 | 5 | -3 | 2
O=C(Nc1cccnc1)C1CCCN(S(=O)(=O)c2ccccc2)C1 (stereo unspecified) | 0 | 2 | 1 | 3 | x | x
COC(=O)C[C@@H]1CC[C@H](NC(=O)CC2CC2)[C@@H](CO)O1 | 0 | 0 | x | 0 | x | x
COc1ccc(CCN(C)C(=O)CN2C(=O)NC3(CCCc4ccccc43)C2=O)cc1OC (stereo unspecified) | 1 | 12* | -1 | -4 | -8 | -74
COC(=O)[C@]12C[C@H](CC(=O)N3CCN(C(=O)C4CC4)CC3)C(=O)N(CCC3=CCCCC3)C1=C[C@H](COCc1ccccc1)O[C@@H]2C | 0 | 2 | x | 1 | x | x
COc1ccc(C2CC(=O)C(c3ccc(C(N)=O)cc3)=CN2Cc2ccccc2)cc1 (stereo unspecified) | 3 | -21 | x | -32 | x | x
CCCc1nc2sc3c(c2c(=O)n1N)CCC3 | 0 | 1 | 2 | 1 | x | x
O=C(CN1C(=O)CCSc2ccccc21)Nc1ccc(Cl)cc1 | x | -1 | x | 1 | x | x
COc1ccc(S(=O)(=O)N2CCC(N3CCCCC3)CC2)cc1 | -1 | 9.7* | -3 | 5 | -1 | -1
CC(=O)Nc1cnc(NC(=O)c2cccc(F)c2)cc1C | 1 | 7 | 0 | 11* | 1 | -1
Cn1c2c(c(=O)n(C)c1=O)C(C(F)(F)F)(C(F)(F)F)N=C(c1ccc(Cl)cc1)N2 | x | x | -6 | x | x | x
Cc1ccc(Cl)cc1-c1cc(C(=O)N2CCN(c3ccncc3)CC2)[nH]n1 | 0 | -1 | 1 | 2 | x | x
CN(C)c1cccc(NC(=O)C2(C)CC2(Cl)Cl)c1 (stereo unspecified) | 1 | 5 | -3 | 16* | -8 | -11
Cc1cc(NC(=O)COC(=O)C2=NN(c3ccccc3)C(=O)CC2)c([N+](=O)[O-])cc1C | 0 | 3 | -7 | -10 | x | x
O=C(N[C@H](C(=O)N1CCC[C@H]1C(=O)NCc1ccccc1)c1ccccc1)c1ccc(Cl)c(Cl)c1 | 0 | 3 | x | 1 | x | x
COc1cccc(NC(=O)c2ccccc2Oc2ccccc2)c1 | 0 | 9.8* | -2 | -5 | -10 | -8
CN1C(=O)N(CC(=O)Nc2cccc(S(=O)(=O)N(C)c3ccccc3)c2)C(=O)C12CCCCC2 | 0 | 14* | -5 | 0 | -4 | -3
Cc1nc(C(F)(F)F)ccc1C(=O)N1CCC1(C)C(=O)NS(=O)(=O)c1ccc2c(c1)CCO2 (stereo unspecified) | 1 | 10* | -2 | 2 | 4 | 2
CCCn1c(=O)c(F)cn(Cc2ccc(OC)c([N+](=O)[O-])c2)c1=O | 2 | 4 | -3 | 12* | -5 | 0
Cc1ccccc1CN1CCCCC(NC(=O)c2ccc(F)c(F)c2)C1=O (stereo unspecified) | x | 2 | x | 2 | x | x
CCOc1ccc(CO/N=C/c2c(C)[nH]c(=O)[nH]c2=O)cc1 | 1 | 13* | -2 | 0 | -2 | -2
Cc1occc1C(=O)N/N=C/c1ccc(OCc2ccccc2)cc1 | 2 | 15* | -6 | -1 | -3 | 0
Cc1ccccc1CSc1n[nH]c(NS(=O)(=O)c2ccccc2)n1 | 0 | 10* | -1 | 5 | 6 | 1
SMILES | MsrA inh | PLC-gamma1 inh | MsrA act | PLCb3 inh | PLCgamma1 ctr | PLCb3 confirm
CC(=O)NC1(C(F)(F)F)C(=O)Nc2c1c(=O)n(C)c(=O)n2C (stereo unspecified) | -2 | -1 | -7 | 1 | x | x
Clc1ccc(SCCCCN2CCOCC2)cc1 | 0 | 14* | 2 | 9 | 0 | 2
Cc1[nH][nH]c(=O)c1C=NCc1cccnc1 | 3 | 11* | -4 | 7 | 1 | 3
Cc1ccccc1Cn1c(=O)c2c(nc3n2CCN3Cc2ccco2)n(C)c1=O | 2 | 11* | -1 | 7 | -3 | 1
C#CCOc1ccc(Br)cc1C(c1c(C)[nH][nH]c1=O)c1c(C)[nH][nH]c1=O | -2 | 62* | 1 | -2 | -3 | -1
O=C(c1ccco1)N1CCN(Cc2cc(=O)c(OCc3ccc([N+](=O)[O-])cc3)co2)CC1 | 1 | 11* | -2 | 4 | -2 | -3
Cc1ccc(NC(=O)C2CCCN(S(=O)(=O)c3ccc4c(c3)oc(=O)n4C)C2)nc1 (stereo unspecified) | 0 | 9.8* | 0 | 5 | -5 | -2
Cc1ccc(C(=O)N2CCC[C@@H]2C(=O)N2CCC[C@@H]2C(=O)NCc2ccccc2)cc1C | -1 | 1 | x | 1 | x | x

Screening results from PubChem.
